Source: ChEMBL document CHEMBL4513216, “Probing the Open Global Health Chemical Diversity Library for Multistage-Active Starting Points for Next-Generation Antimalarials” (ACS Infect Dis, 2020)
Out of some 69,000 compounds screened, about 8,600 (12%) showed an effect of 50% or more. The sample as a whole holds a higher share of strong results than the screen did.

test system: Plasmodium berghei; test: Screen against P. berghei liver stage (PbLuc), transformed with Luciferase, at 10uM; format: functional, HepG2; conditions: tested at 10 uM

| Compound | INHIBITION [%] |
| --- | --- |
| Cn1cc(NC(=O)NCc2ccsc2)ccc1=O | 16.1 |
| COc1ccccc1CN(CC1CCCO1)C(=O)c1cc(C)n[nH]1 (stereo not given) | -11.3 |
| COCCN1CCC(CN(CC2CCCO2)C(=O)COC)CC1 (stereo not given) | 26.8 |
| CC1CN(C)CCN1C(=O)c1cnc2c(cnn2C2CCCC2)c1 (stereo not given) | 31.2 |
| CCn1cc(CN(C)C(=O)c2cc(C(F)(F)F)n(C)n2)cn1 | -6.42 |
| CC(C)Nc1nc(O)cc(C2CC(=O)N(Cc3ccccn3)C2)n1 (stereo not given) | -23.8 |
| CC(Nc1nccc(CCC(F)(F)F)n1)c1nc(-c2ccncc2)no1 (stereo not given) | 50.4 |
| CC1=Nc2c(c(=O)[nH]n2C2CCOCC2)C(c2cccc(Br)c2)S1 (stereo not given) | 3.95 |
| CC[C@@H]1N(CC2CC2)CCC[C@]12CCC(=O)N2 | 65.9 |
| CC(C)(C)c1cc(CN2C[C@H]3CC[C@@H](C2)N(Cc2ccccn2)C3)n[nH]1 | 33.3 |
| O=C(C1CCCOC1)N1CCCc2ccccc21 (stereo not given) | -21 |
| COCc1ccc(C(=O)N2CCCN(Cc3ccc(F)cc3)CC2)s1 | 14.3 |
| CCCn1nccc1NC(=O)CN1CCCC1Cn1cc(C)cn1 (stereo not given) | 42.3 |
| CC(=O)N1[C@@H](C(=O)NCC2CC2)C[C@@H]2CN(Cc3nccs3)C[C@@H]21 | 39.5 |
| Cc1ccsc1C(=O)N1Cc2ccccc2C2(CCN(C)CC2)C1 | 53.5 |
| CCN(CC)C(=O)c1nc2c(s1)CCN(C(=O)CCC(=O)OC)CC2 | 12.7 |
| COCCCC1(CO)CCCN(C(=O)c2cnc3c(c2)CCCC3)C1 (stereo not given) | 35.9 |
| COc1cccc(Cn2ncnc2CCC(C)N2CCN(C)CC2)c1 (stereo not given) | 72 |
| CN(C)c1ncc(CNC(=O)Nc2ccccc2F)n1C | 48.9 |
| O=C(Nc1ccnn1Cc1ccccc1Cl)C1CCS(=O)(=O)C1 (stereo not given) | -4.12 |
| O=C(c1ccccc1)C1CCN(c2cncc(-n3cccn3)n2)CC1 | 74.8 |
| CN(Cc1cccnc1)[C@@H]1CN(C(=O)c2ccoc2)[C@@H]2CCCO[C@H]12 | -2.35 |
| COC[C@H]1CCC[C@]12CN(S(=O)(=O)c1cccs1)CCO2 | -0.554 |
| CN(C)C(=O)CN1C(=O)CCC12CCN(Cc1cccn1C)CC2 | 33.2 |
| Cc1ccc(CN2CCC3(CC(=O)N(c4cccc(F)c4)C3)C2)o1 (stereo not given) | 12 |
| CCOc1ccc(Cl)cc1CCNC(=O)Cn1ccccc1=O | -47 |
| CC(C)c1nc(C2CCCN2CCS(C)(=O)=O)no1 (stereo not given) | 31.5 |

| Compound | INHIBITION [%] |
| --- | --- |
| CCc1ccsc1C(=O)N1CCS(=O)(=O)CC1 | 53.7 |
| CC(NC(=O)c1cccc[n+]1[O-])C1CC1 (stereo not given) | 9 |
| Oc1ccc2oc3c(c2c1CN1CCOCC1)CCCC3 | -115 |
| O=C(NCc1ccco1)[C@H]1C[C@@H]2CCN(c3ccncn3)C[C@@H]2O1 | 21.7 |
| COCCNc1nc(-c2ccc(S(=O)(=O)N3CCCCCC3)cc2)cs1 | 62.8 |
| CN(C)CC1(O)CCCN(C(=O)CCc2nc3cccnc3n2C)C1 (stereo not given) | 8.64 |
| CCCc1nc(CN(CC)C(=O)c2ccc3c(c2)nnn3C)no1 | 52.8 |
| Cc1nc(-c2cccnc2)ncc1C(=O)N1CCCC(N(C)C)CC1 (stereo not given) | 21.6 |
| FC(F)(F)c1ccc2nc([C@H]3CCN(C4CCOCC4)C3)[nH]c2c1 | 53 |
| O=C(CCn1c(C(F)F)cc2cccnc21)NC1CCCCC1 | 14.7 |
| Cc1cc2cccc(C(=O)N3CCOC(CCN(C)C)C3)c2o1 (stereo not given) | 33 |
| CN(C)c1cc(C(=O)N2CCCC2)ccn1 | -4.567 |
| O=C(N[C@H]1CN(c2nc(CO)cs2)C[C@@H]1C1CC1)C1CCCCC1 | 50.4 |
| NC(=O)c1cc2c(nc1Oc1ccccc1CN1CCCCC1)CCC2 | 27.4 |
| Cc1cc(C)c(CNC(=O)C2COc3ccccc3C2)c(=O)[nH]1 (stereo not given) | 32.9 |
| Cc1ccc(CN2CCC(n3cc(C(O)c4ccccc4)nn3)CC2)o1 (stereo not given) | 48.5 |
| CN1CCCC(CCC(=O)N2CCc3onc(C(=O)N(C)C)c3C2)C1 (stereo not given) | 12 |
| CCCc1nc(NCCOC)c2c(n1)c(C)nn2CC | 17 |
| Cc1nc2sccn2c1CNc1cc(C(=O)O)ccc1F | -15.7 |
| CS(=O)(=O)N1CC[C@]2(O)CCN(c3ccnc(N)n3)C[C@@H]2C1 | 20.8 |
| CCN1CCC2(CC1)CC(NC(=O)c1ccnnc1)c1ccccc12 (stereo not given) | -9.42 |
| Cc1cnn(C2CCCN(C(=O)CCCOc3ccccc3F)C2)c1 (stereo not given) | -27.8 |
| CCOCCCNC(=O)c1nnn(Cc2ccccc2)c1OC | 13.5 |
| Cc1sc(NC(=O)CN2CCCC(c3ncc[nH]3)C2)c(C)c1C (stereo not given) | 94.1 |
| COc1c(Br)c(C(=O)NC2CCCC2)nn1C | 71.4 |
| COCCN(CCOC)c1ncc(C#N)cc1Cl | -2.39 |
| Cc1nc2[nH]cnc(Nc3cnn(C)c3)c-2n1 | -10.6 |

| Compound | INHIBITION [%] |
| --- | --- |
| COc1ccc(CNC(C)c2ccccc2Cl)c(OC)c1OC (stereo not given) | 48.3 |
| Cn1ccc(CN2CCCC23CCN(Cc2nccn2C)CC3)n1 | 27.6 |
| COC(=O)CSCc1noc(-c2ccc(C)cc2)n1 | 91.3 |
| CC(=O)N1CCCC2(CCN(C(=O)c3ccc(Cl)c(C(F)(F)F)c3)C2)C1 (stereo not given) | 32.2 |
| c1cncc(COC2COC3(CCN(c4cnccn4)CC3)C2)c1 (stereo not given) | 60 |
| CCc1nc(C)sc1CN1CC[C@@](O)(CCOC)[C@H](C)C1 | 21.8 |
| Cc1cc(C(=O)NC(C)CC(=O)c2cccs2)n(C)n1 (stereo not given) | -18.8 |
| O=C(N1CCOCC1)N1CCc2[nH]nc(COc3cccc(Cl)c3)c2C1 | 67.5 |
| CCN(Cc1nonc1C)C(=O)Cn1nc(C(F)(F)F)cc1C1CC1 | 28.89 |
| Cc1nc(N2CCCN(c3ncccn3)CC2)c2cnn(C)c2n1 | -9.29 |
| Cc1cccc(Sc2nccn(C)c2=O)c1 | 20.3 |
| CN(CCCc1nccn1C)c1nccc(-c2cc(C(=O)O)ccn2)n1 | 14 |
| COc1ccccc1N1CCC(NCc2c(C)noc2C)C1 (stereo not given) | 1.94 |
| CSc1ccc(NC(=O)Cn2cc(N)cn2)cc1 | -15 |
| CCc1ncncc1C(=O)NC1CCc2nc(C)cn2C1 (stereo not given) | -53.5 |
| O=C(CS(=O)(=O)Cc1ccccc1)NC1CCCCNC1=O (stereo not given) | 5.7 |
| CNC(C(=O)OC)c1cc(F)ccc1F (stereo not given) | -0.219 |
| Clc1cccc(C[C@@H]2NCCC[C@@H]2Nc2ccccc2)c1 | 86.1 |
| CCc1oc2ccc(NS(C)(=O)=O)cc2c1C(=O)OC | 12.8 |
| CC(C)CN1C[C@H]2CCN(C(=O)c3ccccn3)CC[C@H]2S1(=O)=O | -19.6 |
| c1cnc(-c2cnc(N3CCCCC3)nc2C2CCCO2)cn1 (stereo not given) | -14.1 |
| Cc1ccn(CCNC(=O)C2(C)CC(c3ccccc3)=NO2)n1 (stereo not given) | -3.94 |
| COCC(=O)N1CCC2(CCCN(Cc3ccc(Cl)cc3)CC2)CC1 | 17.6 |
| CN1CCCN(C(=O)c2nc3c(o2)CN(S(C)(=O)=O)C3)CC1 | 41.2 |
| CN(C)C(=O)CN1CCC(c2cncc(-c3cccc(Cl)c3)n2)CC1 | 0.301 |
| Cc1cc2nc(C(C)C)cc(N3CCC(Oc4ncccn4)CC3)n2n1 | -17.1 |
| CC(=O)c1cccc(OC(C)C(=O)Nc2cnn(CCN(C)C)c2)c1 (stereo not given) | 34.2 |

| Compound | INHIBITION [%] |
| --- | --- |
| COc1cc(C(=O)N2CCCC(c3cc(C)[nH]n3)C2)ccc1C (stereo not given) | 24 |
| COc1ccc(-c2nnc(CNCCn3cccn3)o2)cc1 | 23.5 |
| Cc1ccc(CNC(=O)Cn2c(=O)c3cccnc3n2C)cc1F | 47.2 |
| NC(=O)N1CCC(C(=O)NCc2nncn2-c2ccccc2)CC1 | 38.5 |
| CCC[C@H]1CN(Cc2cc(C)no2)C[C@@H]1NC(=O)C1(COC)CCC1 | 59.3 |
| COCC(=O)NCCCn1ncc2c(C)cccc21 | 20.1 |
| O=C(NCC(F)(F)F)C1CSCN1S(=O)(=O)c1ccccc1F (stereo not given) | 52.3 |
| COc1cccc(-n2c(C)cc(C(=O)NCCCC(N)=O)c2C)c1 | -5.25 |
| CCc1nc(C)c(-c2nccn2CC2CCCCO2)[nH]1 (stereo not given) | -10.2 |
| O=C1[C@@H]2CC[C@@H](CN(S(=O)(=O)c3ccccc3)C2)N1Cc1cscn1 | 25.1 |
| COc1ccc(CNC(=O)c2ccc(=O)n(C)c2)cc1C | 11.8 |
| NC(=O)c1ccc(OCC(=O)N2CCCC2c2ccc[nH]2)cc1 (stereo not given) | 28.2 |
| CSc1cccc(CN(C)C(=O)Nc2nc(C)n(C)n2)c1 | 71.8 |
| Cc1nn(C)cc1CN(Cc1ccccn1)Cc1ccccc1Cl | 48 |
| CCN(CC)S(=O)(=O)c1ccc2c(c1)N(Cc1ccccn1)C(=O)CS2 | 13.1 |
| Cc1noc(C)c1-c1nc(C2CCCN(CCC(N)=O)C2)ccc1CO (stereo not given) | -19 |
| COc1ccccc1N1CCN(C(=O)NC(C)c2nncn2C)CC1 (stereo not given) | 9.14 |
| CN(Cc1cc(C(C)(C)C)n[nH]1)C(=O)c1ccc2nccn2c1 | 48.3 |
| OC1(CNCCc2csc(-c3ncccn3)n2)CCNC1 (stereo not given) | 39.3 |
| CC(C)Nc1ncnc2c1CCN(C(=O)NCc1cccc(F)c1)CC2 | 51.2 |
| CC(C)N(CC(N)=O)Cc1csc(COc2ccc(F)cc2)n1 | 81.5 |
| CN(C)c1nc2n(c(=O)n1)CCN2C(=O)Nc1cccc(Cl)c1 | 78.1 |
| CCCc1cc(C(=O)NCCC2=CCCCC2)[nH]n1 | -73.5 |
| CN1CCCN(C(=O)NCc2cc(Br)cs2)CC1 | -13.935 |
